“And” between values parts separate entries of the source, which are not always exact repeats. Equal values may be shown once. A number with no mark means an inactive call. The call rests on the fitted dose curve.
Test: qHTS assay to identify small molecule agonists of the estrogen related receptor (ERR) signaling pathway from Tox21 library (AID 1224849); further: nearly all actives have a fitted effect of over 15% in size
Conditions: ERR reporter cell line, ONE-Glo luciferase, 18 h; at 42.5 µM (top of the series)
Source text: National Center for Advancing Translational Sciences [NCATS]
NIH Chemical Genomics Center [NCGC]
U.S. Environmental Protection Agency [EPA]
National Institutes of Environmental Health Sciences [NIEHS]
National Toxicology Program [NTP]
Estrogen related receptors (ERRs), the first orphan nuclear receptors discovered, play an important role in the control of cellular energy metabolism. ERRs are required for high-energy production in response to the environmental challenges. ERR-alpha was also identified as an adverse marker for breast cancer progression; ERR-alpha-positive tumors have a poor prognosis. To screen and to identify environmental compounds that perturb the ERR signaling pathways could provide valuable information for potential therapeutic or preventive measures in the treatment of metabolic disease. For identifying ERR agonists, ERR cell line (provided by NTP) has been used to screen Tox21 10K library.
The ERR cells were dispensed at 2,000 cells/5 ul/well in 1536-well white plates using a Multidrop dispenser. After the assay plates were incubated at a 37 C/5% CO2 incubator for 6 hours, 23 nL of compounds dissolved in DMSO, positive and negative controls or DMSO only was transferred to the assay plate by a pin tool. The plates were incubated at 37 C for 18 hours. 4 ul/well of One-Glo reagent was added into the assay plates using a Flying Reagent Dispenser. After 30-minute incubation at room temperature, the luminescence intensity in the plates was measured using a ViewLux plate reader.
On the % scale 0 is the no-effect control and ±100 the full control effect.

Structure (SMILES) | activity change, positive = activation
CC(CN1c2ccccc2Sc2ccccc21)N(C)C (stereo not given) | -5.06%
OC[C@H]1O[C@@H](Oc2ccc(O)cc2)[C@H](O)[C@@H](O)[C@@H]1O | 7.9%
NCCNCCNCCN | 0.597%
CC1(C)[C@@H](O[C@H]2O[C@H](C(=O)O)[C@@H](O)[C@H](O)[C@H]2O[C@@H]2O[C@H](C(=O)O)[C@@H](O)[C@H](O)[C@H]2O)CC[C@]2(C)[C@H]3C(=O)C=C4[C@@H]5C[C@@](C)(C(=O)O)CC[C@]5(C)CC[C@@]4(C)[C@]3(C)CC[C@@H]12 | 2.2% and 1.06%
Nc1nc(N)c2nc(-c3ccccc3)c(N)nc2n1 | -33.8%
O=c1n(CCCN2CCN(c3cccc(Cl)c3)CC2)nc2ccccn12 | -14.9%
COC(=O)/C=C\C(=O)OC | 7.01%
CC(=O)Nc1ccc(CC(=O)O)cc1 | -1.58%
COc1ccc2cc3[n+](cc2c1OC)CCc1cc2c(cc1-3)OCO2 | -43.6%

Same assay, conditions: ERR reporter cell line, ONE-Glo luciferase, 18 h; at 92.4 µM (top of the series)

Structure (SMILES) | activity change, positive = activation
CN=C(NC#N)NCCSCc1nc[nH]c1C | 2.07%
CC(C)(CO)CO | 2.96% and 5.63%
CC(CN1c2ccccc2Sc2ccccc21)N(C)C (stereo not given) | -81.8% and -69.4%
O=C1OC(=O)c2c(Cl)c(Cl)c(Cl)c(Cl)c21 | -24.8%
NC1CCCCC1N (stereo not given) | 1.49% and 5.92%
OC[C@H]1O[C@@H](Oc2ccc(O)cc2)[C@H](O)[C@@H](O)[C@@H]1O | 7.42%
Nc1cccc(C(F)(F)F)c1 | 2.57% and 2.05%
O=[N+]([O-])c1ccccc1C(F)(F)F | -5.97% and 7.68%
COc1cc(NC(=O)CC(C)=O)c(OC)cc1Cl | -16.1% and -21.5%
CC(=O)OCCC(C)C | 1.01% and 5.99%
COC(=O)OC | 8.59% and 5.73%
O=[N+]([O-])c1cc(C(F)(F)F)ccc1Cl | 3.85%
CS(=O)(=O)c1ccc(Cl)cc1 | 8.49%
CCCCCCCCCCCCCC(=O)O | -1.8% and -13.1%
Nc1nc(N)c2nc(-c3ccccc3)c(N)nc2n1 | -44.9% and -45.9%
Cc1cc(C)c(O)c(C)c1 | 10.5% and 2.09%

Structure (SMILES) | activity change, positive = activation
CC(=O)OCc1ccc2c(c1)OCO2 | -6.11% and 0.823%
O=c1n(CCCN2CCN(c3cccc(Cl)c3)CC2)nc2ccccn12 | -28.6%
C[n+]1ccn(CCO)c1 | 4.16% and -3.23%
COC(=O)/C=C\C(=O)OC | 2.62%
CC(C=O)Cc1ccc(C(C)(C)C)cc1 (stereo not given) | -5.89% and -7.2%
N#CCC(=O)O | 4.35% and -0.59%
CC(=O)Nc1ccc(CC(=O)O)cc1 | 9.59%
CC(COCC(C)OC(=O)c1ccccc1)OC(=O)c1ccccc1 (stereo not given) | -2.03% and -5.66%
O=C(O)Cc1c[nH]c2ccccc12 | 5.71% and 6.87%
CCCCC(CC)COC(=O)c1ccc(C(=O)OCC(CC)CCCC)cc1 (stereo not given) | -0.0437%
COc1ccc2cc3[n+](cc2c1OC)CCc1cc2c(cc1-3)OCO2 | -64.1%
CC1=CC(=O)CC(C)(C)C1 | -82.9% and 7.49%
Cc1cc(C)cc(O)c1 | 8.03% and 0.796%
CC(=O)OC(C)(C)C1CC=C(C)CC1 (stereo not given) | 5.97% and -1.38%
OCCOCCOCCOCCOCCO | 2.04% and 4.48%
